Measured values taken from publication PMC5540273 (PLoS ONE, 2017).

Tests used:
Settings in all cases: concentration: 1 μM, replicates: in singlicate; n = 1
DAPK1 = test system: DAPK1
DAPK2 = test system: DAPK2
DAPK3 = test system: DAPK3
DCAMKL1 = test system: T1, DCAMKL1
T1 construct: gene DCLK1

DCAMKL2 = test system: T2, DCAMKL2
T2 construct: gene DCLK2

DCAMKL3 = test system: T3, DCAMKL3
T3 construct: gene DCLK3

DDR1 = test system: DDR1
DDR2 = test system: DDR2
DLK = test system: T4, DLK
T4 construct: gene MAP3K12

DMPK2 = test system: T5, DMPK2
T5 construct: gene CDC42BPG
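Further: KINOMEscan kinase panel screen.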

Structure (SMILES) | %Inh (DAPK1) [%] | %Inh (DAPK2) [%] | %Inh (DAPK3) [%] | %Inh (DCAMKL1) [%] | %Inh (DCAMKL2) [%] | %Inh (DCAMKL3) [%] | %Inh (DDR1) [%] | %Inh (DDR2) [%] | %Inh (DLK) [%] | %Inh (DMPK2) [%]
COc1ccc(COc2cc(-n3cnc4ccccc43)sc2C(N)=O)cc1 [GSK1024304] | 3 | 10 | 8 | 0 | 8 | 0 | 0 | 0 | 25 | 7
CCn1cnc2c(N)ncnc21 [GW345098] | 14 | 5 | 18 | 7 | 7 | 25 | 18 | 0 | 0 | 9
C[C@@H](Oc1cc(-n2cnc3ccc(NC(=O)NC(C)(C)C)cc32)sc1C(N)=O)c1ccccc1Cl [GSK346294] | 20 | 10 | 19 | 31 | 0 | 0 | 16 | 18 | 33 | 16
Cc1ccc(C(=O)NCC(N)=O)cc1-n1c(C)cc(OCc2ccc(F)cc2F)c(Br)c1=O | 0 | 0 | 15 | 3 | 17 | 19 | 15 | 3 | 0 | 0
Fc1ccc(-c2ncn(CCCN3CCOCC3)c2-c2ccccn2)cc1 [SB-211742] | 17 | 0 | 10 | 12 | 0 | 12 | 0 | 27 | 20 | 0
O=C(NOCC1CC1)c1ccc(F)c(F)c1Nc1ccc(I)cc1Cl | 1 | 0 | 0 | 0 | 0 | 0 | 0 | 0 | 1 | 0
COc1ccc(Nc2nccc(N3CCC(NC(=O)Nc4cccc(C(C)=O)c4)C3)n2)cc1 (stereo not drawn) [GSK1379731] | 0 | 0 | 0 | 0 | 0 | 0 | 12 | 14 | 0 | 2
Fc1ccc(-c2ncn(CCCN3CCOCC3)c2-c2cccnc2)cc1 [SB-211743] | 9 | 0 | 28 | 19 | 6 | 3 | 0 | 24 | 0 | 0
COCCNC(=O)c1ccc(-c2cc(C(=O)NC3CC3)cc(F)c2C)cc1 [GW868318] | 10 | 0 | 28 | 12 | 19 | 13 | 21 | 21 | 6 | 0
CNc1ncnc2[nH]ncc12 [SKF-18355] | 7 | 0 | 0 | 33 | 15 | 0 | 0 | 64 | 11 | 0
N#Cc1c(N2CCOCC2)sc(-c2ccn[nH]2)c1-c1ccc(Cl)cc1 | 3 | 0 | 0 | 7 | 11 | 0 | 15 | 6 | 19 | 2
CC(C)(C)n1cnc2c(N)ncnc21 [SKF-97359] | 78 | 19 | 0 | 0 | 0 | 11 | 0 | 0 | 31 | 0
